High-throughput results deposited in PubChem by National Center for Advancing Translational Sciences (NCATS).
IMPase cell inh: cell-permeable inhibitors of inositol monophosphatase (IMPase). P97697. inhibition (IP1 accumulation), % at 46.1 µM. CHO-M1 cells, IP1 accumulation, HTRF TR-FRET ratio. AID 901. 120,000 tested, under 10 active; active means well fitted curve in the direction sought with a large enough effect in the signal ratio, not every such curve was filed as active; inconclusive means small, poorly fitted or top-dose-only effect, or a change in a side signal; inactive means no such curve, though single readings can be large or run the other way; the % refers to the signal ratio;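 further: cells stimulated with carbachol in lithium chloride buffer; higher means more IMPase inhibition seen as more IP1 and lower FRET ratio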
Target sequence (P97697 whole entry, looked up): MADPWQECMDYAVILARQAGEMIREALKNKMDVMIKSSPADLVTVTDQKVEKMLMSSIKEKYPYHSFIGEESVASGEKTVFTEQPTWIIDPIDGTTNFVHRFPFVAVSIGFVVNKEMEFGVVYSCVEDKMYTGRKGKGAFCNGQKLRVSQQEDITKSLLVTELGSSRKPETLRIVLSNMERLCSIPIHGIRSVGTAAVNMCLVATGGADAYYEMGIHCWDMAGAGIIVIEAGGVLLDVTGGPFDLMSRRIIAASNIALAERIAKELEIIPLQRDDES
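Carbachol-driven Gq signalling in CHO-M1 cells (2000/well) generates IP1. Compounds that block IMPase raise IP1 and so reduce the FRET signal from Eu-anti-IP1 and d2-IP1 after a 10 min room-temperature lysis.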
NPSR antag: antagonists of human neuropeptide S receptor cAMP signaling | CHO-NPSR cells, cAMP TR-FRET, antagonist mode | Potency, µM (doses to about 38.3 µM), actives largely listed as inhibitors | hit rate 1% among 220,000 | AID 1461; further: nearly all actives have a fitted effect of over 50% in size
PNC assembly inh: blocks assembly of the perinucleolar compartment. hit rate 3.1% among 140,000. PC3M PTB-GFP, PNC prevalence imaging, 16 h; active compounds read low. activity change (PNC), negative = inhibition, % at 10 µM;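 active means readout at or below -70, meaning at least 70% loss of cells showing the perinucleolar compartment, a nuclear body marking cancer cells; inconclusive means readout between -30 and a set limit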
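PC3M cells stably expressing PTB-GFP, 750–1000 cells/well, treated 16 h at 37 °C with compound (23 nl of library stock), in duplicate. After paraformaldehyde fixation and Hoechst stain, imaged at 20x; PNC prevalence scored by image analysis.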
IMPase Li inh: membrane-permeable IMPase blocker, potentiated with lithium. CHO-M1 cells, IP1 TR-FRET (IP-One), carbachol + lithium. Potency, µM (series often up to 59.4 µM), hits mostly inhibitors. hit rate 0.35% among 210,000;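 further: IP1 builds up when IMPase is blocked and the TR-FRET signal falls; nearly all actives have a fitted effect of over 50% in size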
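IP1 accumulation measured by competitive TR-FRET in lysed CHO-M1 cells after 30 min compound exposure at 37C, with a small lithium addition to potentiate weak responses. Hill-equation AC50 from ratio and donor-channel data.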
HTT aggregate: mutant huntingtin aggregation inhibition; hit rate 1.1% among 220,000; PC12 HttQ103-GFP aggregates, Acumen cytometry, 40 h; Potency, µM (doses to about 46.1 µM), hits mostly inhibitors; further: nearly all actives have a fitted effect of over 60% in size
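Using laser scanning cytometry, GFP-positive aggregates were counted after lysis of PC12 cells induced with 100 nM tebufenozide to express HTT exon 1 Q103–GFP. Compounds were tested in titration.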
HTT cytoprotect: Huntington cell model cytoprotection by ATP luminescence; PC12 HTT-Q103 induced, cytoprotection, ATP luminescence, 40 h; Potency, µM (titrated, usually from 56.4 µM), most hits filed as activators; hit rate 0.14% among 230,000; AID 1471; further: nearly all actives have a fitted effect of over 45% in size
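Readout: ATPlite luminescence (ATP level). Model: stable PC12, inducible Htt exon1 Q103-GFP. Inducer: tebufenozide, 100 nM final. Compounds: dose series. No G418 in medium.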
Of the large screens only hits and unclear results are named; the others gave an inactive call. Most compounds without a hit are left out; they make up all but 3.4% or so of the library. Unless noted, the call rests on the fitted dose curve; in most records, active means well fitted curve in the direction sought with a large enough effect; inconclusive means small, poorly fitted or top-dose-only effect, or another doubt; inactive means no such curve, though single readings can be large; an effect the other way counts as inactive or inconclusive.

O=C(O)CCCN1C(=O)/C(=C/c2cn(-c3ccccc3)nc2-c2cccs2)SC1=S	NPSR antag 3.2µM, HTT aggregate inconclusive (no result: IMPase cell inh, PNC assembly inh)
COc1ccc(NC(=O)c2ccc(COCC(F)(F)C(F)F)cc2)cc1OC	PNC assembly inh inconclusive
COc1cc(C)nc(N2CCCC(C(=O)Nc3cccc(Cl)c3Cl)C2)n1 (stereo not drawn)	PNC assembly inh -87
C=CCOc1ccc(CN(C)CC(=O)N(CC(C)C)c2c(N)n(CC(C)C)c(=O)[nH]c2=O)cc1	PNC assembly inh -101
NS(=O)(=O)c1ccc(NC(=S)NC(=O)c2ccc(-c3ccccc3)cc2)cc1	IMPase Li inh 11µM
CCc1nccn1S(=O)(=O)c1ccc(Br)cc1Br	none
N#Cc1c(-c2ccccc2)nc(SCC(=O)Nc2nnc(C(F)(F)F)s2)[nH]c1=O	IMPase Li inh 11µM (no result: IMPase cell inh, PNC assembly inh)
O=C(Nc1ccc2c(c1)OCO2)c1cnn2c(C(F)(F)F)cc(-c3ccco3)nc12	none
O=C(Nc1nccs1)c1cc(-c2ccco2)nc2ccccc12	PNC assembly inh -89 (no result: IMPase cell inh)
Cc1ccc(-c2nnc(SCC(=O)N3c4ccccc4NC(=O)C3(C)C)n2N)cc1	none
CC(C)Cc1nc(N2CCN(C(=O)c3ccccc3)CC2)c(C#N)c2c1CCC2	NPSR antag 2µM, PNC assembly inh inconclusive, HTT aggregate inconclusive
O=C(NC1CC1)c1cc2c(s1)-c1ccccc1OC2	PNC assembly inh inconclusive, HTT aggregate 6.3µM
O=C1CC(SCc2nc3ccccc3[nH]2)C(=O)N1c1ccc(F)c(Cl)c1 (stereo not drawn)	none
O=C(Nc1nc(-c2cccc([N+](=O)[O-])c2)cs1)C(c1ccccc1)c1ccccc1	HTT aggregate 16µM
Cc1cc(C)n(-c2cccc(CN(C)Cc3nc(-c4cnccn4)no3)c2)n1	none (no result: IMPase cell inh, PNC assembly inh)
CC1(C)Cc2ccccc2C(/C(=N\Nc2cccc(Cl)c2)C(N)=O)=N1	NPSR antag inconclusive, HTT aggregate inconclusive
COc1ccc(N2CCN(C(=O)CSc3nnc4n3C(C)(C)Cc3ccccc3-4)CC2)cc1	PNC assembly inh -80.4, HTT aggregate inconclusive
Cn1nc(C(F)(F)F)c(C#N)c1N1CCN(c2ccccc2F)CC1	none
CC(=O)Nc1sc(/C(C#N)=C/c2ccc(Cl)c(Cl)c2)nc1-c1ccc(C)cc1	PNC assembly inh inconclusive, IMPase Li inh 13µM, HTT aggregate inconclusive (no result: IMPase cell inh)
FC1(F)C(F)(F)C(F)(F)C2(F)C(F)(F)C(F)(F)C(F)(F)C(F)(F)C2(F)C1(F)F (stereo not drawn)	none (no result: IMPase cell inh, NPSR antag, PNC assembly inh, IMPase Li inh)
Cc1cc(=O)[nH]c(SCC(=O)Nc2cccc3ccccc23)c1C#N	HTT aggregate 3.2µM
CC(=O)c1c(C)[nH]c(C(=O)OCC(=O)Nc2cccc(S(=O)(=O)N3CCCC3)c2)c1C	none
Cc1cc(SC(C)C(=O)O)nc2ccccc12 (stereo not drawn)	IMPase Li inh inconclusive (no result: IMPase cell inh, PNC assembly inh)
COc1ccccc1C(=O)N1c2ccccc2Sc2ccccc21	none (no result: IMPase cell inh, HTT cytoprotect)
CCOC(=O)c1sc2nc3c(SCCC(=O)O)cc(C(=O)c4cc(OC)ccc4O)cn3c(=O)c2c1C	NPSR antag 10µM (no result: IMPase cell inh, PNC assembly inh, HTT cytoprotect)
CC1CCc2sc(C(=O)OCC(=O)NCc3ccccc3)cc2C1 (stereo not drawn)	PNC assembly inh -94.4 (no result: IMPase Li inh)
O=C(NNC(=O)c1ccccc1C(=O)O)c1ccc(-c2ccccc2)cc1	none (no result: IMPase cell inh, PNC assembly inh)
Cc1nc([N+](=O)[O-])c(SCC(N)=O)n1Cc1ccccc1	none (no result: IMPase cell inh, PNC assembly inh)
COc1cc2c(cc1OC)C1(O)C(=O)c3ccc(O)c(C(=O)O)c3OC1CO2 (stereo not drawn)	none (no result: IMPase cell inh, NPSR antag, PNC assembly inh, HTT aggregate)
CCOC(=O)C1CCCN(CC(=O)N2CCCc3c2c(=O)oc2ccc(OCc4ccccc4)cc32)C1 (stereo not drawn)	none (no result: NPSR antag, PNC assembly inh, IMPase Li inh, HTT aggregate, HTT cytoprotect)
CCOc1cc(C2C3=C(CCCC3=O)NC3=C2C(=O)CCC3)cc(Cl)c1O	none
